IL-2 act = IL-2 activation. AID 652025. activation, % (series mostly up to about 46 µM). hit rate 0.065% among 360,000. IL-2 activation reporter assay, cell-based qHTS; stimulated with anti-CD3/CD4/CD28 beads; in transgenic mouse T cells; in the data active = activation above about 50%; inconclusive = mostly about 30% to 49%
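EGFP and DsRed fluorescence is measured by plate cytometry in unstimulated transgenic mouse T cells exposed to compound for 60 minutes, then stimulated 18 hours at 37 degrees C with anti-CD3/anti-CD4 beads plus anti-CD28.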
Nrf2 block = inhibitors of Nrf2 signaling; A549 ARE-Fluc reporter, luciferase luminescence, 18-24 h; Potency, µM (series often up to 46 µM), actives largely listed as inhibitors; hit rate 2.1% among 360,000; AID 504444; also: nearly all actives have a fitted effect of over 60% in size
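Nrf2 function is reported as luminescence of an ARE-controlled luciferase in A549 cells. Compounds were tested at several concentrations, and a CellTiter-Fluor read on the same wells flagged cytotoxicity.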
BRCA1 expr act = activators of BRCA1 expression; MCF7-BRCA1-FFLuc reporter, luminescence, 48 h; response scale: scaled: vehicle 0%, 10 µM genistein 100%; Potency, µM (top dose mostly 46.1 µM), hits mostly activators; hit rate 1.1% among 380,000; also: nearly all actives have a fitted effect of over 80% in size
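Cells: MCF7-BRCA1-FFLuc, 2000/well. Exposure: 48 h, 37 °C, 5% CO2. Read: luminescence, 15 min post-substrate. Controls: genistein 10 microM (maximal activation), DMSO (neutral).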
Nrf2 ARE act = activates Nrf2 signaling | Potency, µM (doses to about 46.1 µM), actives largely listed as activators | hit rate 0.31% among 410,000 | AREc32 ARE-luciferase reporter (MCF7-derived line), luminescence, 24 h; also: nearly all actives have a fitted effect of over 65% in size
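Quantitative high-throughput format: AREc32 reporter cells, 1000 per well, received compound by pin transfer and were incubated 24 hr at 37 deg C, 5% CO2, before Steady-Glo luminescence detection.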
p53 reactivation = restores transcriptional activity of mutant p53. Potency, µM (top dose mostly 92.2 µM), actives largely listed as activators. hit rate 0.063% among 320,000. H1299 p53-A138V BP100-luciferase reporter, luminescence, 24 h. AID 504706; also: nearly all actives have a fitted effect of over 45% in size
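H1299 (p53-null), stable ts p53-A138V + BP100-Luc; 1000 cells/well, Opti-MEM/10% FBS; cpd 4 pt, 1:5; 24 h, 37 deg C, 5% CO2; detection reagent 10 min RT; luminescence.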
A549 viability = counter-screen for Nrf2 inhibitors: cytotoxicity in A549 cells. Potency, µM (top dose mostly 46 µM), most hits filed as inhibitors. hit rate 0.16% among 390,000. A549 ARE-Fluc cells, CellTiter-Fluor viability, 18-24 h. AID 504648
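A549 ARE-Fluc cells in 5% FBS OPTI-MEM, 5000 cells/well, rested 2 h then exposed to compounds in concentration-response for 18-24 h at 37 °C. Viability by CellTiter-Fluor fluorescence (Ex 405/Em 525) after 30 min; luciferase luminescence (BugLite, 15 min, RT) read afterwards.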
Numbers stand for hits. Compounds with a hit are over-represented: about 3.2% of the library has one in this group of screens. Unless noted, calls follow the shape of the dose curve; as a rule, active = well fitted curve in the direction sought with a large enough effect; inconclusive = small, poorly fitted or top-dose-only effect, or another doubt; inactive = no such curve, though single readings can be large; an effect the other way counts as inactive or inconclusive.

COC(=O)C1=C(c2ccc(F)cc2OCc2ccccc2)C[C@@H]2CC[C@H]1N2C(=O)NC1CC1 was read as IL-2 act inactive, Nrf2 block inactive, BRCA1 expr act inactive, Nrf2 ARE act inactive, p53 reactivation inactive and A549 viability inactive.
Screening Cc1ccc(-c2nnc(Nc3ccc(OC(F)(F)Cl)cc3)c3ccccc23)cc1S(=O)(=O)NC(C)(C)CO returned Nrf2 block inconclusive, BRCA1 expr act inactive, Nrf2 ARE act inactive and A549 viability inactive.
For COC(=O)C1=C(c2ccc(F)cc2OCc2ccccc2)C[C@@H]2CC[C@H]1N2C(=O)NCCOc1ccccc1 the results were IL-2 act inactive, Nrf2 block inconclusive, BRCA1 expr act inactive, Nrf2 ARE act inactive, p53 reactivation inactive and A549 viability inactive.
COC(=O)C1=C(c2ccc(F)cc2OCc2ccccc2)C[C@@H]2CC[C@H]1N2C(=O)NCc1ccc(Br)cc1 was read as IL-2 act inactive, Nrf2 block 15µM, BRCA1 expr act inactive, Nrf2 ARE act inactive, p53 reactivation inactive and A549 viability inactive.
`CC(C)c1ccc(Cc2cnc(NC(=O)c3ccc4c(c3)CC(c3ccccc3)OC4=O)s2)cc1` (stereo unspecified) gave Nrf2 block inconclusive, Nrf2 ARE act inactive and A549 viability inactive.
`CC(C)c1ccc(N=Nc2c(O)[nH]c(=O)[nH]c2=O)cc1` gave IL-2 act inactive, Nrf2 block inactive, BRCA1 expr act inconclusive, Nrf2 ARE act inactive, p53 reactivation inactive and A549 viability inactive.
`COC(=O)C1=C(c2ccc(Cl)c(C(F)(F)F)c2)C[C@@H]2CC[C@H]1N2C(=O)NCCOc1ccccc1Cl` gave IL-2 act inactive, Nrf2 block 23µM, BRCA1 expr act inactive, Nrf2 ARE act inactive, p53 reactivation inactive and A549 viability inconclusive.
Screening O=c1[nH]c(=S)[nH]c(O)c1N=Nc1ccc(SC(F)F)cc1 returned IL-2 act inactive, Nrf2 block inactive, BRCA1 expr act inactive, Nrf2 ARE act 16µM, p53 reactivation inconclusive and A549 viability inactive.
For COC(=O)C1=C(c2ccc(F)cc2OCc2ccccc2)C[C@@H]2CC[C@H]1N2C(=O)NCCc1ccc(F)cc1 the results were IL-2 act inactive, Nrf2 block 18µM, BRCA1 expr act inactive, Nrf2 ARE act inactive, p53 reactivation inactive and A549 viability inconclusive.
COc1cc2nc(N3CCCN(C)CC3)nc(N(C)C3CCN(C)CC3)c2cc1OC was read as BRCA1 expr act inactive.
Screening COC(=O)C1=C(c2ccc(F)cc2OCc2ccccc2)C[C@@H]2CC[C@H]1N2C(=O)NCc1ccccc1Cl returned IL-2 act inactive, Nrf2 block 5.2µM, BRCA1 expr act inactive, Nrf2 ARE act inactive, p53 reactivation inactive and A549 viability inactive.
For COC(=O)C1=C(c2ccc(F)cc2OCc2ccccc2)C[C@@H]2CC[C@H]1N2C(=O)NCCOc1ccc(OC)cc1 the results were IL-2 act inactive, Nrf2 block 23µM, BRCA1 expr act inactive, Nrf2 ARE act inactive, p53 reactivation inactive and A549 viability inactive.
CC(Cc1ccccc1)NC(=O)/C=C/c1ccc(Cl)cc1 (stereo unspecified) was read as IL-2 act 87, Nrf2 block inactive, BRCA1 expr act inactive, Nrf2 ARE act inactive, p53 reactivation inconclusive and A549 viability inactive.
`COc1cc(NC(=O)c2cc3cc4ccc(C)cc4nc3o2)cc(OC)c1OC` gave Nrf2 block inconclusive, BRCA1 expr act inactive, Nrf2 ARE act inactive and A549 viability inactive.
`COc1ccc(-c2nc3ccccc3c(=O)o2)cc1` gave IL-2 act inactive, Nrf2 block inactive, BRCA1 expr act 14µM, Nrf2 ARE act inactive, p53 reactivation inactive and A549 viability inactive.
Screening COC(=O)C1=C(c2ccc(-c3ccccc3)c(F)c2)C[C@@H]2CC[C@H]1N2C(=O)NCCCOC(C)C returned IL-2 act inactive, Nrf2 block 16µM, BRCA1 expr act inactive, Nrf2 ARE act inactive, p53 reactivation inactive and A549 viability inactive.
Screening COC(=O)C1=C(c2ccc(F)cc2OCc2ccccc2)C[C@@H]2CC[C@H]1N2C(=O)NCc1ccc(OC)cc1 returned IL-2 act inactive, Nrf2 block inconclusive, BRCA1 expr act inactive, Nrf2 ARE act inactive, p53 reactivation inactive and A549 viability inactive.

Screening results deposited in PubChem by National Center for Advancing Translational Sciences (NCATS).
